The text below walks through data of PubChem BioAssay (NCATS).

A number with no mark means an inactive call. The source made the active and inactive calls. Calls follow the shape of the full dose curve. A value given as a limit tells only on which side of the number the result lay.
Potency is read from the fitted curve at half-maximal effect.

Glucocorticoid receptor (Homo sapiens), sequence (P04150 whole entry, looked up): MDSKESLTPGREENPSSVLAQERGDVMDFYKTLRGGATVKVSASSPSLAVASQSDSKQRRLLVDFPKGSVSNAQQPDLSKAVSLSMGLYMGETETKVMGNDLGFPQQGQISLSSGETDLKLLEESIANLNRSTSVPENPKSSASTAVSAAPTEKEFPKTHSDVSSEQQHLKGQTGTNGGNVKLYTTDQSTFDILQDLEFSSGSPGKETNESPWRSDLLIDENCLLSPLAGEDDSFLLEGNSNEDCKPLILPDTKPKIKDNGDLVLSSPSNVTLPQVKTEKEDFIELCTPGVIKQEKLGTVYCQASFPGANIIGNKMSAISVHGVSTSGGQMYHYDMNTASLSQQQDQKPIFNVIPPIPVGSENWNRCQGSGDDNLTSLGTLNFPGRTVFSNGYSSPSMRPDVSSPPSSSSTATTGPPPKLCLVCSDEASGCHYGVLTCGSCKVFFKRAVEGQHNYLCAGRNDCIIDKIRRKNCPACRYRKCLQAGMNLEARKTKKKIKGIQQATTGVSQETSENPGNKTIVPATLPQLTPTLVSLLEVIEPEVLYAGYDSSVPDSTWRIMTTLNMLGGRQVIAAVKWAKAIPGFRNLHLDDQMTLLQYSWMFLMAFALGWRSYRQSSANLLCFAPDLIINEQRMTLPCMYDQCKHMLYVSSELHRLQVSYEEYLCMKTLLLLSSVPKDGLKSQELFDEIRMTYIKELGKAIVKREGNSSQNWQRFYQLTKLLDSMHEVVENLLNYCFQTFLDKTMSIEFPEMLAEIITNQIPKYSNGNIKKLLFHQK

The test deals with Glucocorticoid receptor (Homo sapiens) (UniProt P04150). The experiment in a line: GR-EFC Redistribution (AID 451). The conditions noted are these: CHO-K1 GR-EFC translocation, beta-gal luminescence, 2 h. From the text:
NIH Molecular Libraries Screening Centers Network [MLSCN]
NIH Chemical Genomics Center [NCGC]
The glucocorticoid receptor (GR) is a cytoplasmic receptor that belongs to the nuclear receptor family of ligand-dependent transcription factors. Upon glucocorticoid binding to its receptor, the glucocorticoid-GR complex translocates into the nucleus, where it binds as a dimer to specific DNA sequences (glucocorticoid response elements), enhancing or suppressing transcription of a wide variety of glucocorticoid-responsive genes. In addition to their important roles in normal physiology and metabolism, glucocorticoids are administered exogenously as treatments for a wide variety of allergic, autoimmune, and neoplastic conditions. Identification of compounds that modulate aspects of GR signalling would be useful in dissecting glucocorticoid response pathways as well as developing GR modulators with more targeted clinical effects.
Traditionally, GR modulators have been identified using receptor binding or direct transactivation assays. However, assays for glucocorticoid-dependent nuclear translocation can also be used to screen for compounds affecting GR signaling.
Immunocytochemical staining has been used to assay for GR translocation, but is not suitable for high throughout screening due to the multiple reagent addition and wash steps required. Recently, a novel cell-based GR assay in Enzyme Fragment Complementation (EFC) format was developed by DiscoveRx (Fremont, CA). The assay uses EFC of b-galactosidase (b-gal) as an indicator of GR-translocation in engineered CHO-K1 biosensor cells. The enzyme acceptor (EA) fragment of b-gal resides in the nucleus , as designed through the use of a proprietary set of sequence additions and modifications. The small peptide enzyme donor (ED) fragment of b-gal is fused directly to the C-terminus of GR, and is localized in the cytoplasm is the absence of receptor signaling. Upon binding to a GR ligand, the complex translocates to the nucleus, where intact enzyme activity is restored by complementation and b-gal activity is detected. We optimized this GR-EFC assay in homogenous 1536-well plate assay format for high throughput screening.
NCGC Assay Protocol Summary:
CHO-K1 cells stably expressing NLS-enzyme acceptor fragment (EA) of b-gal and GR-enzyme donor (ED) fragment of b-gal were maintained in F12 medium (Invitrogen, Carlsbad, CA) at 37 Celsius degrees under a humidified atmosphere containing 5% CO2 and 95% air. The medium contained 10% FBS, 2 mM L-glutamine, 50 U/ml penicillin 50 ug/ml streptomycin, and 250 ug/ml hygromycin and 500 ug/ml G418 (Invitrogen).
GR-translocation was measured beta-gal enzyme activity using the PathHunter Detection Kit containing cell membrane permeablizing reagent and beta-gal substrate (DiscoveRx, Fremont, CA). All compounds were screened as titrations from 0.6 nM to 46 uM final concentration. The assay was performed in 1536-well format as follows:
5 uL cell suspension (1,000 cells)/well
Incubation at 37 Celsius degrees for two hours
1.25 uL 1X detection buffer from the kit supplied by DiscoveRx
Incubation at room temperature for one hour
Read plate in luminescence mode in ViewLux plate reader (PerkinElmer)
Keywords: NIH Roadmap, MLSCN, MLI, MLSMR, GR-EFC, GREFC, qHTS, NCGC
With `CC1(C)S[C@@H]2[C@H](NC(=O)COc3ccccc3)C(=O)N2[C@H]1C(=O)O` (tested in a mixture with another compound), the Potency is above 20.6 µM.

Turning to `CC(=O)/C(C)=N\O`, the Potency was above 46 µM.

In the case of `C/C(=C\CNc1ncnc2nc[nH]c12)CO`, the Potency was above 46 µM.

Turning to `NCc1ccccc1CC(=O)N[C@@H]1C(=O)N2C(C(=O)O)=C(CSc3nnnn3CC(=O)O)CS[C@@H]12`, the Potency is above 20.6 µM.

As for `COC(=O)[C@@H]1[C@@H]2C[C@H]3c4[nH]c5cc(OC)ccc5c4CCN3C[C@@H]2C[C@H](OC(=O)/C=C\c2cc(OC)c(OC)c(OC)c2)[C@H]1OC`, the Potency is above 20.6 µM.

For `O=C(O)[C@@H](O)[C@@H](O)[C@@H](O[C@H]1O[C@@H](CO)[C@@H](O)[C@@H](O)[C@@H]1O)[C@@H](O)CO`, the Potency was above 20.6 µM.

In the case of `C=CCOc1ccccc1OC[C@H](O)CNC(C)C`, the Potency was above 20.6 µM.

For `O=c1cc(-c2ccc(O)cc2)oc2c([C@H]3O[C@@H](CO)[C@@H](O)[C@@H](O)[C@@H]3O)c(O)cc(O)c12`, the Potency was above 20.6 µM.

In the case of `CCO[C@H]1O[C@@H]([C@H](COCc2ccccc2)OCc2ccccc2)[C@@H](OCc2ccccc2)[C@H]1O`, the Potency is above 20.6 µM.

On to `Clc1ccc([C@H](Cn2ccnc2)OCc2csc3c(Cl)cccc23)c(Cl)c1`, for which the Potency is above 20.6 µM.

In the case of `O[C@@](CCN1CCCCC1)(c1ccccc1)[C@@H]1C[C@H]2C=C[C@@H]1C2`, the Potency is above 20.6 µM.

On to `COc1ccc2nccc(C(=O)O)c2c1`, for which the Potency is above 20.6 µM.

Consider `FC(F)(F)c1ccccc1-c1ccc2ncnc(NC3CCNCC3)c2c1`, for which the Potency was above 46 µM.

As to `C=CCN1C(=CCO)[C@H]2C[C@H]3[C@@H]1CC[C@@]31c3ccccc3N3C=C4[C@@H]5N(/C=C/2[C@H]31)c1ccccc1[C@]51CC[C@H]2[C@H]1C[C@@H]4/C(=C/CO)N2CC=C`, the Potency was above 20.6 µM.

`COc1ccc(-c2cc(=O)c3c(O)cc(O)cc3o2)cc1`: the Potency is above 20.6 µM.

As for `C[C@@]12CC3CC(N)(C1)C[C@@](C)(C3)C2`, the Potency is above 20.6 µM.

With `CC(C)(C)NC[C@@H](O)COc1ccccc1C1CCCC1`, the Potency was above 20.6 µM.

Take `CN(C)c1ccc(-c2nccc(NCc3ccccc3)n2)cc1`: the Potency was above 46 µM.

Regarding `CC(=O)N[C@H](CS)C(=O)O`, the Potency was above 46 µM.

For `CC(=O)CC(=O)[C@@]1(O)CC[C@@H]2[C@@H]3C=C(C)C4=CC(=O)CC[C@@H]4[C@H]3CC[C@]21C`, the Potency was above 20.6 µM.

With `CN(C)/N=N\c1nc[nH]c1C(N)=O`, the Potency is above 20.6 µM.

Consider `Cc1c(O)c(=O)n(-c2ccccc2)n1C`, for which the Potency is above 20.6 µM.

For `CNCCC=C1c2ccccc2C=Cc2ccccc21`, the Potency is above 20.6 µM.

For `C[C@H](Oc1ccccc1)C(=O)N[C@@H]1C(=O)N2[C@@H]1SC(C)(C)[C@@H]2C(=O)O`, the Potency is above 20.6 µM.

With `CO[C@H]1[C@H](O[C@H]2O[C@@H](C)[C@@H](O[C@@H]3C[C@](C)(O)[C@H](OC(=O)CC(C)C)[C@H](C)O3)[C@@H](N(C)C)[C@@H]2O)[C@@H](CC=O)C[C@@H](C)[C@@H](O)/C=C\C=C/C[C@@H](C)OC(=O)C[C@H]1OC(C)=O`, the Potency was above 20.6 µM.

Take `CC(C)(C)NC[C@H](O)COc1cccc2c1C[C@@H](O)[C@@H](O)C2`: the Potency is above 20.6 µM.

With `CN1CCC2(CC1)CCN(C(=O)c1ccncc1)CC2`, the Potency is above 46 µM.

As for `CN[C@]1(C)[C@H]2CC[C@@H](C2)C1(C)C`, the Potency is above 20.6 µM.

`CCOC(=O)[C@H](CCc1ccccc1)N[C@@H](C)C(=O)N1[C@H](C(=O)O)C[C@H]2CCC[C@@H]21`: the Potency is above 20.6 µM.

For the compound `C[C@@H]1O[C@H](O[C@@H]2\C=C/C=C\C=C/C=C\C[C@H](C)OC(=O)/C=C\[C@H]3O[C@@H]3C[C@H](O)C[C@]3(O)C[C@@H](O)[C@@H](C(=O)O)[C@H](C2)O3)[C@@H](O)[C@H](N)[C@@H]1O` (stereo in doubt), the Potency was above 20.6 µM.

With `C[C@@]12CC[C@H]3[C@@H](CCC4=CC(=O)CC[C@]43C)[C@H]1CC[C@H]2C(=O)CO`, the Potency was above 20.6 µM.

As for `CC1=CC(=O)C2=C(C)CC[C@@H]3[C@@H](OC(=O)[C@H]3C)[C@H]12`, the Potency is above 20.6 µM.

Turning to `C[N+](C)(CCCOc1ccccc1)c1ccccc1`, the Potency is above 20.6 µM.

Turning to `C[C@@H]1O[C@H](O[C@@H]2[C@@H](Oc3cc(O)c4c(c3)O[C@H](c3ccc(O)cc3)CC4=O)O[C@@H](CO)[C@@H](O)[C@H]2O)[C@@H](O)[C@H](O)[C@@H]1O`, the Potency was above 20.6 µM.

For `Cc1ccccc1N1C(=O)c2cc(S(N)(=O)=O)c(Cl)cc2N[C@H]1C`, the Potency is above 20.6 µM.

As to `CCC(=O)O[C@@]1(C(=O)CCl)[C@@H](C)C[C@@H]2[C@H]3CCC4=CC(=O)C=C[C@@]4(C)[C@]3(F)[C@@H](O)C[C@@]21C`, the Potency is < 5.9e-06 µM (active).

Consider `CN(C)CCO[C@@H](c1ccc(Cl)cc1)c1ccccn1`, for which the Potency was above 20.6 µM.

Regarding `CCN(CCCCOC(=O)c1ccc(OC)c(OC)c1)[C@@H](C)Cc1ccc(OC)cc1`, the Potency was above 20.6 µM.

Consider `C[C@@H]1C[C@H](OC(=O)c2ccccc2O)CC(C)(C)C1`, for which the Potency is above 20.6 µM.

As for `C=CCSC[C@@H]1Nc2cc(Cl)c(S(N)(=O)=O)cc2S(=O)(=O)N1`, the Potency was above 20.6 µM.
